ssDAF-12 act – S. stercoralis DAF-12 nuclear receptor activators, primary screen, cell-based, luminescence, HEK293, GRIP1 co-expression, lit1-tk-luc. Nuclear hormone receptor DAF-12 (Strongyloides stercoralis). HEK293 ssDAF-12/GRIP1 lit1-tk-luc reporter; % of 3 µM dafachronic acid response. activation, % at 6.8 µM. 370,000 compounds, 1% hits. AID 652126, 2013;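 active = activation above the mean over all tested compounds plus 3 SD, cut at about 0.9% in these data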;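 also: 0% = DMSO-only wells and 100% = 3 µM delta7-dafachronic acid wells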
DAX1 inh-1 – DAX1 (NR0B1) inhibitors on StAR promoter, primary screen, cell-based, luminescence, SF-1 (NR5A1), full-length DAX-1 | HEK293T StAR-luciferase reporter, SF-1/DAX-1 repression relief | inhibition, % at 6.8 µM | 370,000 compounds, 1.1% hits | AID 652010, 2013;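 active = inhibition above the mean over all tested compounds plus 3 SD, cut at about 3.6% in these data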;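 also: 0% = DAX-1 cells with DMSO and 100% = cells lacking DAX-1 with DMSO; higher inhibition means more luminescence from relief of DAX-1 repression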
hgDAF-12 ag – H. glycines DAF-12 receptor agonists, primary screen, cell-based, luminescence, HEK293, GAL4 fusion, UAS-luciferase | Nuclear hormone receptor DAF-12 (Heterodera glycines), GAL4 fusion | HEK293 GAL4-hgDAF12 UAS-luciferase reporter, agonist luminescence; normalized to butyrate control | activation, % at 6.8 µM | 370,000 compounds, 1.8% hits | AID 687014, 2013;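 active = activation above a cutoff set at the mean of all screened compounds plus 3 SD, cut at about 10% in these data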;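 also: 0% = DMSO wells and 100% = sodium butyrate wells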
hcDAF-12 act – H. contortus DAF-12 nuclear receptor activators, primary screen, cell-based, luminescence, HEK293, lit1-tk-luc reporter | activation, % at 6.8 µM | HEK293 hcDAF-12 lit1-tk-luc reporter; 0% DMSO, 100% Δ7-dafachronic acid | 370,000 compounds, 1.4% hits;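 active = activation above the mean of all tested compounds plus 3 SD, cut at about 5.5% in these data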;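 also: 100% = response to 3 µM Δ7-dafachronic acid high control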
SMARCA2 act – SMARCA2 (BRM) function activators, primary screen, cell-based, luminescence, high throughput. MG213 cells, MMTV-luciferase reporter, dexamethasone, overnight. 370,000 compounds, 1% hits. activation, % at 9.1 µM; in the data active = activation above about 7.8%;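 also: 0% = vehicle wells and 100% = reference activator wells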
DAX1 inh-2 – DAX1 (NR0B1) inhibitors, primary screen, cell-based, HEK293, Gal4-DAX1, luciferase luminescence | HEK293 Gal4-DAX1 luciferase reporter | inhibition, % at 6.75 µM | 340,000 compounds, 0.99% hits | AID 504766, 2011;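 active = inhibition above the mean over all tested compounds plus 3 SD, cut at about 4.2% in these data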;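 also: 0% = DAX1-transfected cells with DMSO and 100% = empty-vector control cells with DMSO; inhibition shows as a rise in luminescence from relieved DAX1 repression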
hgDAF12 conf – H. glycines DAF-12 receptor agonists, confirmation, cell-based, luminescence, HEK293, GAL4-LBD fusion. shares compounds with hgDAF-12 ag. HEK293 GAL4-hgDAF12 luciferase reporter, agonist mode; percent of butyrate response. activation, % at 6.8 µM. 3,300 compounds, 80% hits;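 active = mean activation over triplicate wells above the hit cutoff derived from the earlier primary screen, cut at about 11% in these data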;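 also: 0% = DMSO low control and 100% = 2 mM sodium butyrate high control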
LXRb DAF12 ctr – LXR agonists, Gal4 luciferase reporter, confirmation, counter-screen for hgDAF-12 agonist project, cell-based, luminescence, HEK293, H. glycines campaign. shares compounds with hgDAF-12 ag. 24 h. activation, % at 6.8 µM. 3,300 tested, under 10 active. AID 743051, 2013;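 active = mean activation of the triplicate above a set limit carried over from the primary screen, none filed active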
Target sequence (P55055 whole entry, looked up, the tested form may be a part): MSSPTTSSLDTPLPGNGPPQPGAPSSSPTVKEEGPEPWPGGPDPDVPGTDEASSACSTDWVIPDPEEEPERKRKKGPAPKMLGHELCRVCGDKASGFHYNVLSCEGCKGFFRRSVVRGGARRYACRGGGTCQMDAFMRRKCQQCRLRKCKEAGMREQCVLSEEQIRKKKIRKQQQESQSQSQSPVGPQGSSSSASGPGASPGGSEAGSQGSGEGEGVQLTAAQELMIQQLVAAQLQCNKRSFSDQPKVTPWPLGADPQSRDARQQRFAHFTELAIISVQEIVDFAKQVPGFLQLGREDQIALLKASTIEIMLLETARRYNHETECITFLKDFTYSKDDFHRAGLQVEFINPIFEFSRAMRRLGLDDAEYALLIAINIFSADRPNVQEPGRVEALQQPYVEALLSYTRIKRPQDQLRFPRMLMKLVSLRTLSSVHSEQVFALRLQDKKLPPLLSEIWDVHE
* hit, by the source's call; nt = not tested or not shown. An excerpt weighted towards active compounds, which were near 4.8% of everything screened.

SMILES	ssDAF-12 act	DAX1 inh-1	hgDAF-12 ag	hcDAF-12 act	SMARCA2 act	DAX1 inh-2	hgDAF12 conf	LXRb DAF12 ctr
COC(=O)c1ccc(/C=C(\C#N)c2ccccn2)cc1	1.5*	3.1	14.6*	3.0	4.9	5.0*	14.0*	0.7
CCOC(=O)c1cnc(-c2ccccc2)nc1N	0.5	4.5*	14.3*	5.0	-0.3	1.6	15.7*	0.8
NS(=O)(=O)c1ccc(CCNC(=O)CN2CCN(S(=O)(=O)c3ccccc3F)CC2)cc1	-1.4	-0.2	1.7	-1.0	3.0	nt	nt	nt
CN1C(=O)/C(=C/C=C2\SCCN2C)N(C)C1=S	0.1	2.1	14.3*	2.3	5.9	0.7	14.9*	0.6
N/C(=N\OC(=O)c1cccc([N+](=O)[O-])c1)c1ccccn1	0.9*	1.3	14.8*	5.8*	4.0	3.8	12.8*	0.6
COc1ccc(O)c(/C=N/n2c(-c3ccco3)csc2=Nc2cccnc2)c1	-0.8	0.2	0.3	0.0	-2.8	-0.4	nt	nt
C/C(=N/NC(=O)c1ccco1)c1ccc(NC(=O)c2ccc(F)cc2)cc1	-0.7	3.1	13.3*	2.5	2.9	2.3	10.0	0.4
CC(=O)Nc1ccc(C(=O)O)cc1	-1.4	0.9	2.1	2.3	0.8	1.2	nt	nt
CC1(C(=O)NCc2ccco2)Cc2c(-c3ccc(C(N)=O)cc3)ccnc2O1 (stereo not given)	-0.7	-3.2	-0.7	-2.2	-5.3	nt	nt	nt
CC1CCCN(CCCNC(=O)c2cn(C)c3ccc(S(=O)(=O)N(C)C4CCCCC4)cc3c2=O)C1 (stereo not given)	-1.1	0.5	-0.2	-1.6	-0.7	-0.1	nt	nt
COC(=O)C1C/C(=N\NS(=O)(=O)c2ccc(C)cc2)c2ccccc2C1 (stereo not given)	-0.9	-3.1	-1.0	-1.3	-1.6	-0.2	nt	nt
COc1ccc(C2CCc3cc4c(cc3C2=NO)OCO4)cc1OC (stereo not given)	-1.2	-2.2	-2.8	-1.5	-3.2	-1.8	nt	nt
Cc1ccc(NC(=O)Nc2cnc3ccccc3c2)cc1	0.6	3.7*	15.0*	4.5	7.2	3.4	20.4*	0.7
COc1cccc(NC(=O)[C@H](CC(C)C)NC(=O)[C@@H]2Cc3ccccc3CN2)c1	-0.8	1.3	1.5	-0.4	-0.7	1.1	nt	nt
O=C(NCc1cccs1)c1cc(-c2ccccc2)on1	0.0	2.8	16.2*	2.8	1.9	3.0	14.0*	0.5
O=c1c2ccccc2oc2ccc(NCCCN3CCOCC3)cc12	-0.7	2.7	13.4*	3.2	6.0	3.0	15.7*	0.7
CC(C)(C)c1ccc(NC(=O)c2ccsc2)cc1	1.0*	3.0	16.9*	6.5*	7.5	nt	16.1*	1.2
C[C@H]1[C@H](c2ccccc2)OC(O)([C@H](Cc2ccccc2)NC(=O)OC(C)(C)C)CN1C (stereo not given in full)	-1.6	nt	-1.2	-2.5	nt	nt	nt	nt
Cc1cccc(-n2ncc3c(N(C)Cc4ccccc4)ncnc32)c1	-0.5	4.0*	15.5*	1.9	2.7	4.1	14.4*	0.7
O=C(Nc1ccc([N+](=O)[O-])cc1)Nc1ccc2c(c1)OCCO2	0.1	0.1	17.1*	2.8	2.6	3.1	19.5*	0.8
c1cc2c(cc1-c1csc(NNC3=NCCCCC3)n1)OCCO2	-0.5	1.9	14.9*	1.1	-1.4	nt	2.8	0.3
Cc1ccc(OCC(=O)N2CCN(c3ccc([N+](=O)[O-])c(N4CCOCC4)c3)CC2)cc1	-2.0	-1.6	1.7	0.4	-2.4	1.1	nt	nt
COc1ccc(C(C)(NC(C)=O)c2nc(-c3ccc(F)c(Cl)c3)cs2)cc1 (stereo not given)	-1.2	-0.1	1.9	-1.8	-6.1	nt	nt	nt
O=C1COc2ccc(S(=O)(=O)N3CCCCCC3)cc2N1	-0.7	-0.1	0.2	1.4	-2.3	-0.2	nt	nt
O=C(NCc1cccs1)c1cc(-c2cccs2)on1	-0.9	1.0	15.3*	1.9	1.6	0.6	15.2*	0.4
SMILES	ssDAF-12 act	DAX1 inh-1	hgDAF-12 ag	hcDAF-12 act	SMARCA2 act	DAX1 inh-2	hgDAF12 conf	LXRb DAF12 ctr
CC(C)(C)c1ccc(C(=O)Nc2cccnc2)cc1	1.5*	2.1	15.6*	5.9*	5.0	1.8	13.2*	0.9
COc1ccc(S(=O)(=O)Nc2ccc(N3CCOCC3)nc2)cc1	-1.6	-0.2	-1.2	-0.7	-2.1	-0.1	nt	nt
O=C(O)c1ccc(-c2nc(-c3ccccc3)cs2)cc1	-0.5	2.7	13.4*	2.3	5.6	6.5*	8.8	0.5
C=CCN1C(=O)[C@@H](CC(=O)NCCCCc2ccccc2)[C@]2(C(=O)OC)CCCCC=C12	-1.6	-0.1	0.9	-0.1	-2.6	nt	nt	nt
CC(=O)CSc1ncnc2c1cnn2-c1ccccc1	0.3	2.9	16.7*	2.9	4.9	2.9	17.5*	0.7
CC(=O)NC1C(=O)N=C(SCC(=O)Nc2c(C)cccc2C)NC1=O (stereo not given)	-1.9	-0.2	-4.6	-1.2	-0.9	0.8	nt	nt
O=C(O)c1cccc2c1-c1ccc(Cl)cc1C2=O	-1.2	-0.5	0.6	0.8	-0.8	-0.5	nt	nt
COc1ccc(/C(C)=N\NC(=O)c2ccco2)cc1	-0.6	3.5	23.6*	3.4	-4.1	nt	9.6	0.3
c1cn2cc(-c3ccc4c(c3)OCO4)nc2s1	1.6*	4.3*	16.2*	6.5*	1.2	-0.3	15.6*	0.8
CCCn1cc(NC(=O)c2cc(-c3ccccc3)on2)cn1	-0.7	-0.2	21.7*	0.2	0.8	3.3	20.3*	0.2
c1ccc(-n2nc3c(ccc4cnnc43)[nH]2)cc1	0.9	2.0	18.8*	5.7*	4.0	1.3	12.3*	0.6
O=C(Nc1cccc(O)c1)c1cc(-c2cccs2)on1	-0.1	2.6	14.7*	2.8	6.8	1.0	21.1*	0.4
COc1ccc(C(=O)Nc2ccc(NC(=O)c3ccco3)cc2)cc1	-1.4	-0.3	-2.3	-3.8	2.5	0.5	nt	nt
